Experimental findings from PubChem BioAssay (NCI) are described below.

Test systems include HCT-15 colon; HT29 colon; SNB-75 CNS; SNB-19 CNS; U251 CNS; PC-3 prostate; SK-MEL-5 melanoma; UACC-62 melanoma; LOX IMVI melanoma; SK-MEL-28 melanoma; SK-MEL-2 melanoma; EKVX NSCLC; SN12C renal; UO-31 renal; TK-10 renal; ACHN renal; CAKI-1 renal; CCRF-CEM leukemia; MOLT-4 leukemia; A498 renal.
What all share (experiment): NCI-60 one-dose screen, 48 h (100 = growth as untreated, 0 = no growth, -100 = all killed)
Conditions in all cases: 10 µM unless noted

Molecules are shown by their SMILES. About 83,000 compounds went through this panel and 20% of them were active in at least one assay; those are over-represented in the sample as a whole.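 For each line, cells grew in 96-well plates with the test compound present at a single concentration for 48 hours.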 A number with no mark means an inactive call. Activity calls are given as the source filed them. The calls were made as follows: active = growth percent below 10; inactive = the rest.

For the compound `COc1cccc(Cc2cc(-c3ccccc3)nn(CC(=O)c3ccccc3)c2=O)c1`, the growth with HCT-15 colon is 20.2%; with HT29 colon, 36.6%; with SNB-75 CNS, 50.9%; in the test with SNB-19 CNS it was 58%; with U251 CNS, 37.1%; in the test on PC-3 prostate it was 41.4%. The growth in the test with SK-MEL-5 melanoma was 39.4%; with UACC-62 melanoma, 45.9%; in the test with LOX IMVI melanoma, 11.8%; in the test on SK-MEL-28 melanoma, 73.2%; in the test with SK-MEL-2 melanoma, 85.4%; in the test on EKVX NSCLC, 65.1%. For the same compound, the growth in the test on SN12C renal was 59.3%; with UO-31 renal, 65.1%; in the test on TK-10 renal, 72.1%; in the test on ACHN renal it was 52%; in the test with CAKI-1 renal, 59.6%; in the test on CCRF-CEM leukemia, 39.1%. In the test on MOLT-4 leukemia, the growth is 22.7%.
With `O=[N+]([O-])c1ccc(Oc2nc(Nc3ccc(O[C@H]4CO[C@H]5[C@@H]4OC[C@@H]5O)c(Cl)c3)ncc2F)c(Cl)c1`, the growth with HCT-15 colon was 26.2%; in the test on HT29 colon, 24.8%; in the test on SNB-75 CNS, -2.13% (active); in the test on SNB-19 CNS, 56.6%; with U251 CNS, 23.6%; with PC-3 prostate, 34%. Moreover, the growth in the test on SK-MEL-5 melanoma is -90.9% (active); in the test with UACC-62 melanoma, -8.64% (active); in the test with LOX IMVI melanoma, 16.7%; with SK-MEL-28 melanoma it was 32.3%; with SK-MEL-2 melanoma, 21.7%; in the test on EKVX NSCLC, 43.8%. The growth is 15.9% in the test with SN12C renal; 44.5% in the test with TK-10 renal; 19.3% with ACHN renal; 7.81% (active) in the test on CAKI-1 renal; -2.07% (active) in the test with A498 renal; 25.1% in the test on CCRF-CEM leukemia. For the same compound, the growth with MOLT-4 leukemia was -3.69% (active).
Take `O=C(O)CCC/C=C\C[C@H]1C=CC(=O)/C1=C/C[C@@H](O)CCc1cccc(C(F)(F)F)c1`: the growth in the test on HCT-15 colon was -55.8% (active); with HT29 colon, -8.89% (active); in the test with SNB-75 CNS it was 72.8%; in the test with SNB-19 CNS, 7.63% (active); with U251 CNS, -71.1% (active); in the test on PC-3 prostate, -19.3% (active). In addition, the growth was -85.9% (active) in the test with SK-MEL-5 melanoma; -62.2% (active) with UACC-62 melanoma; -60.9% (active) in the test with LOX IMVI melanoma; -43.6% (active) in the test with SK-MEL-28 melanoma; -6.24% (active) with SK-MEL-2 melanoma; 37.9% in the test with EKVX NSCLC. Besides, the growth with SN12C renal is -24.7% (active); in the test with TK-10 renal it was 11.1%; with ACHN renal it was -70.3% (active); with CAKI-1 renal, 12.6%; with A498 renal, -12% (active); with CCRF-CEM leukemia, 4.1% (active). Further, the growth with MOLT-4 leukemia is -8.07% (active).
With `COc1cc(CNS(=O)(=O)c2ccc(C)cc2)ccc1OCc1cn(-c2ccccc2)nn1`, the growth in the test on HCT-15 colon is 88.2%; in the test with HT29 colon, 103%; in the test on SNB-75 CNS it was 91.9%; in the test on SNB-19 CNS, 92.3%; with U251 CNS, 89.1%; in the test with PC-3 prostate, 86.7%. For the same compound, the growth with SK-MEL-5 melanoma was 80.1%; in the test with UACC-62 melanoma, 75.2%; in the test with LOX IMVI melanoma, 94.1%; with SK-MEL-28 melanoma, 101%; with SK-MEL-2 melanoma it was 102%; in the test on EKVX NSCLC, 87.6%. The growth with SN12C renal was 93.3%; in the test with UO-31 renal, 79.5%; with TK-10 renal, 104%; with ACHN renal it was 95.1%; in the test with CAKI-1 renal, 88.5%; in the test with CCRF-CEM leukemia, 88.9%. The growth in the test on MOLT-4 leukemia was 88.4%.
On to `O=c1ccc(N=Nc2ccc([N+](=O)[O-])cc2)ccc1O`, for which the growth with HCT-15 colon is 13.2%; with HT29 colon, 25.9%; in the test with SNB-75 CNS, 30.7%; in the test with SNB-19 CNS it was 19%; in the test with U251 CNS, 17.4%; with PC-3 prostate, 34.2%. In addition, the growth in the test on SK-MEL-5 melanoma is 9.1% (active); in the test on UACC-62 melanoma, 15.2%; in the test with LOX IMVI melanoma, 3.95% (active); in the test on SK-MEL-28 melanoma, 41.1%; in the test on SK-MEL-2 melanoma it was 28.1%; with EKVX NSCLC it was 5.14% (active). Also, the growth in the test with SN12C renal is 4.86% (active); with UO-31 renal, 17.1%; in the test with TK-10 renal it was 47.9%; with ACHN renal it was 16.5%; in the test with A498 renal, 103%; with MOLT-4 leukemia, 18.6%.
Take `c1ccc(Nc2cc(-c3cccnc3)[nH]n2)cc1`: the growth in the test on HCT-15 colon is 101%; with HT29 colon, 100%; with SNB-75 CNS it was 52.8%; in the test on SNB-19 CNS it was 77.9%; in the test on U251 CNS it was 84%; in the test on PC-3 prostate, 102%. In addition, the growth in the test with SK-MEL-5 melanoma was 101%; in the test on UACC-62 melanoma it was 102%; in the test on LOX IMVI melanoma, 103%; in the test with SK-MEL-28 melanoma it was 105%; in the test on SK-MEL-2 melanoma, 112%; in the test on EKVX NSCLC it was 98.1%. Also, the growth in the test on SN12C renal is 99.3%; in the test with UO-31 renal, 80%; in the test on TK-10 renal, 103%; in the test on ACHN renal, 91.8%; in the test with A498 renal, 69%; with CCRF-CEM leukemia, 106%. Also, the growth with MOLT-4 leukemia was 93.6%.
Turning to `COc1cc(C(=O)c2cc(C)c3[nH]c4ccc(C)cc4c3c2C)cc(OC)c1OC`, the growth is 8.81% (active) in the test on HCT-15 colon; 10.6% in the test on HT29 colon; 39.7% with SNB-75 CNS; 52.2% in the test with SNB-19 CNS; 19.2% in the test with U251 CNS; 23.4% with PC-3 prostate. Further, the growth is -42.3% (active) with SK-MEL-5 melanoma; 62.7% in the test with UACC-62 melanoma; 10.9% with LOX IMVI melanoma; 57.1% in the test on SK-MEL-28 melanoma; 60.4% with SK-MEL-2 melanoma; 44.1% in the test on EKVX NSCLC. Besides, the growth in the test on SN12C renal was 22.5%; in the test on UO-31 renal, 24.9%; in the test on TK-10 renal it was 87.5%; in the test on ACHN renal it was 26.4%; in the test on CAKI-1 renal it was 24.2%; in the test with CCRF-CEM leukemia, 14.2%. The growth in the test on MOLT-4 leukemia was 16.8%.
`COc1cc2oc(-c3ccc(O)cc3)cc(=O)c2c(O)c1-c1c(OC)cc(O)c2c(=O)cc(-c3ccc(O)cc3)oc12`: the growth is 30.4% with HCT-15 colon; 12.1% in the test on HT29 colon; -2.61% (active) with SNB-75 CNS; 17.8% with SNB-19 CNS; 19.2% in the test on U251 CNS; 72.3% with PC-3 prostate. The growth in the test with SK-MEL-5 melanoma was -49.5% (active); in the test on UACC-62 melanoma it was -26.3% (active); in the test with LOX IMVI melanoma it was 18.2%; in the test on SK-MEL-28 melanoma, 18.3%; in the test on SK-MEL-2 melanoma, 51.9%; in the test with EKVX NSCLC, 85.5%. Also, the growth with SN12C renal was 15.8%; in the test with UO-31 renal, 14.6%; in the test on TK-10 renal, 75.3%; in the test on ACHN renal it was 49.4%; in the test on CAKI-1 renal, 26.9%; in the test on CCRF-CEM leukemia, 44.9%. Also, the growth in the test on MOLT-4 leukemia is 32.6%.
